DT40 TDP1 no CPT – qHTS for Inhibitors of human tyrosyl-DNA phosphodiesterase 1 (TDP1): qHTS in cells in absence of CPT; DT40 Tdp1-/- hTDP1 cells, no CPT, ATP luminescence, 48 h; Potency, µM (titrated, usually from 46.2 µM), hits mostly inhibitors; 420,000 compounds, 15% hits; AID 686978, 2013; also: nearly all actives have a fitted effect of over 55% in size
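Luminescent ATP content (CellTiter-Glo) served as the growth readout. Knockout chicken DT40 cells expressing human TDP1 were exposed to compounds without camptothecin for a minimum 48 hr at 37 °C.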
uPA surface inh – qHTS for Inhibitors of Cell Surface uPA Generation. cell surface uPA generation assay, qHTS. Potency, µM (titrated, usually from 38.3 µM), actives largely listed as inhibitors. 330,000 compounds, 0.31% hits; active = well fitted inhibition curve with a large enough effect; inconclusive = small, poorly fitted or top-dose-only effect; inactive = no such curve, though single readings can be large or run the other way; tested in mouse RAW 264.7 cells; also: nearly all actives have a fitted effect of over 55% in size
TDP1 cell CPT – qHTS for Inhibitors of human tyrosyl-DNA phosphodiesterase 1 (TDP1): qHTS in cells in presence of CPT | chicken DT40 Tdp1-/-;hTDP1 cells + 20 nM CPT, ATP luminescence, 48 h | Potency, µM (highest dose often 46.2 µM), hits mostly inhibitors | 420,000 compounds, 12% hits; also: nearly all actives have a fitted effect of over 55% in size
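Chicken DT40 Tdp1-/- cells complemented with human TDP1, 400 cells/well, exposed to compounds plus 20 nM camptothecin for at least 48 h at 37 C; viability read as ATP content by CellTiter-Glo luminescence.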
IL1B secr inh – qHTS for Inhibitors of Inflammasome Signaling: IL-1-beta AlphaLISA Primary Screen | 360,000 compounds, 4.7% hits | activity change, % at 57.5 µM | AID 743279, 2014 | THP-1 LPS/ATP IL-1B secretion, AlphaLISA, 16 h; stronger effect = lower value; in the data active = activity change below about -50%; inconclusive = mostly about -30% to -49%
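Secreted IL-1B measured by AlphaLISA bead assay after 16 h compound exposure of THP-1 cells; compounds (final up to 57.5 uM) added 1 h before LPS (250 ng/mL) and ATP (1.25 mM) stimulation; lower signal means less secretion.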
HT1080NT lethal – qHTS for induction of synthetic lethality in tumor cells producing 2HG: qHTS for the HT-1080-NT fibrosarcoma cell line; AID 686970, 2013; 360,000 compounds, 1.6% hits; Potency, µM (highest dose often 46.1 µM), most hits filed as cytotoxic; HT-1080-NT fibrosarcoma viability, CellTiter-Glo ATP luminescence, 48 h;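 also: NT is the 2HG producing partner of a matched IDH1 knockdown line; nearly all actives have a fitted effect of over 55% in size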
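Luminescent CellTiter-Glo readout after 48 hours of compound exposure at 37 degrees C defined viability of HT-1080-NT cells. Activity was normalized to DMSO wells and cell-free media wells; concentration-response curves were fitted and assigned curve classes.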
HT1080 IDH1KD tx – qHTS for induction of synthetic lethality in tumor cells producing 2HG: qHTS for the HT-1080-IDH1KD cell line | HT-1080 IDH1 knockdown viability, ATP luminescence, 48 h | Potency, µM (series often up to 46.1 µM), actives largely listed as cytotoxic | 360,000 compounds, 2% hits
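IDH1KD HT-1080 cells, 750/well, RPMI + 5% FBS; compound pinned after 2 h settling; 48 h, 37 °C; CellTiter-Glo luminescence; % activity normalised to DMSO and no-cell wells; curves fitted, classed by r2 and efficacy.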
Large screens that a line does not name were inactive; ! = a repeat was not active. Rows were chosen to be rich in hits. Some 19% of all compounds tested hit in one or more screens of this group. Unless noted, calls follow the shape of the dose curve; as a rule, active = well fitted curve in the direction sought with a large enough effect; inconclusive = small, poorly fitted or top-dose-only effect, or another doubt; inactive = no such curve, though single readings can be large; an effect the other way counts as inactive or inconclusive.

Cc1cccc(C(C)c2cnc[nH]2)c1C (stereo not given)	DT40 TDP1 no CPT inconclusive, TDP1 cell CPT 27µM (no result: uPA surface inh, IL1B secr inh, HT1080NT lethal, HT1080 IDH1KD tx)
Cc1ccccc1Cc1c(C)nc2c(C(=O)NCc3ccco3)cnn2c1C	DT40 TDP1 no CPT inconclusive, TDP1 cell CPT 14µM, IL1B secr inh inconclusive, HT1080NT lethal inconclusive, HT1080 IDH1KD tx inconclusive (no result: uPA surface inh)
CCCCCSc1cc(OC)c(CCN)cc1OC	DT40 TDP1 no CPT 2.9µM, TDP1 cell CPT 5.8µM, HT1080NT lethal inconclusive, HT1080 IDH1KD tx inconclusive
Cc1ccc(CN2C(=O)c3ccccc3Sc3ccc(C(=O)N4CCC5(CC4)OCCO5)cc32)cc1	DT40 TDP1 no CPT 23µM, TDP1 cell CPT inconclusive (no result: uPA surface inh, IL1B secr inh, HT1080NT lethal, HT1080 IDH1KD tx)
COc1cc(CCN)ccc1O	none
O=Cc1cc(OCc2ccccc2)ccc1[B-](F)(F)F	DT40 TDP1 no CPT 2.1µM, uPA surface inh inconclusive, TDP1 cell CPT 1.3µM
CN(C)C(=O)Oc1ccc(Br)cc1C(=O)Nc1ccc(F)c(Cl)c1	DT40 TDP1 no CPT 23µM, TDP1 cell CPT 23µM, IL1B secr inh -59, HT1080NT lethal inconclusive, HT1080 IDH1KD tx inconclusive
c1cc2c(cc1C1OC[C@@H]3C(c4ccc5c(c4)OCO5)OCC13)OCO2 (stereo not given in full)	DT40 TDP1 no CPT inconclusive (no result: uPA surface inh, IL1B secr inh, HT1080NT lethal, HT1080 IDH1KD tx)
C[C@]12CC[C@@H](O)CC1=CCC1C2CC[C@@]2(C)C1CC[C@@H]2N (stereo not given in full)	DT40 TDP1 no CPT 20.6µM, TDP1 cell CPT inconclusive
CCC(=Nc1ccc2c(c1)CCC2)c1c(O)n(C)c(=O)n(C)c1=O	DT40 TDP1 no CPT 21µM, TDP1 cell CPT 12µM
CCOc1ccc(N2C(=O)NC(=O)/C(=C\c3ccc(N4CCCCC4)o3)C2=O)cc1	none
CCn1nc(-c2ccccc2)nc2c(=O)n(C)c(=O)nc1-2	DT40 TDP1 no CPT 2.6µM, TDP1 cell CPT 1.3µM, IL1B secr inh -114, HT1080NT lethal 4.1µM, HT1080 IDH1KD tx 5.8µM
CCC(=Nc1ccc(Cc2ccncc2)cc1)c1c(O)n(C)c(=O)n(C)c1=O	DT40 TDP1 no CPT 5µM, TDP1 cell CPT 5µM!
CC(=O)Nc1ccc(S(=O)(=O)N2Cc3ccccc3-n3nncc3C2)cc1	DT40 TDP1 no CPT 15µM, TDP1 cell CPT 15µM (no result: uPA surface inh)
O=C(NC(=S)Nc1cc([N+](=O)[O-])ccc1O)c1cccnc1	DT40 TDP1 no CPT 26µM, uPA surface inh inconclusive, TDP1 cell CPT 21µM
COC(=O)C1=C(c2ccc(S(C)(=O)=O)cc2)C[C@@H]2CC[C@H]1N2C(=O)NCc1ccc(C(F)(F)F)cc1	DT40 TDP1 no CPT inconclusive
COC(=O)C1=C(c2cc3ccccc3o2)C[C@@H]2CC[C@H]1N2C(=O)NC(C)C	DT40 TDP1 no CPT 16µM, TDP1 cell CPT 23µM
Cc1ccc(-c2nc3cc(C)c(Br)c(C)n3c2Cc2cccc(Cl)c2)cc1	DT40 TDP1 no CPT inconclusive (no result: uPA surface inh)
C[C@@]12CCC(OS(=O)(=O)O)C[C@@H]1CCC1C2CC[C@]2(C)C(=O)CCC12 (stereo not given in full)	none (no result: uPA surface inh, IL1B secr inh, HT1080NT lethal, HT1080 IDH1KD tx)
C[C@]12CC[C@H]3C(CCC4(O)CC(O)CC[C@]34C=O)C1=CC[C@H]2c1ccc(=O)oc1 (stereo not given in full)	IL1B secr inh inconclusive, HT1080NT lethal 13µM, HT1080 IDH1KD tx 5.8µM
Cc1cc(C)cc(Nc2nc3ccc(C)cc3n3cnnc23)c1	DT40 TDP1 no CPT inconclusive
O=C(Cc1ccccc1)Oc1cccc(-n2cnnn2)c1	none
COC(=O)C1C(O)CC2CCC1N2C (stereo not given)	HT1080NT lethal inconclusive
O=C(Nc1ccc(Cl)c(C(F)(F)F)c1)C1CCCN(S(=O)(=O)c2cccc3cccnc23)C1 (stereo not given)	DT40 TDP1 no CPT 6.5µM, TDP1 cell CPT 7.3µM (no result: uPA surface inh, IL1B secr inh, HT1080NT lethal, HT1080 IDH1KD tx)
CCC(C)(C)n1nnnc1C(c1cccs1)N1CC=C(c2ccc(F)cc2)CC1 (stereo not given)	DT40 TDP1 no CPT inconclusive, TDP1 cell CPT 23µM, IL1B secr inh -67, HT1080NT lethal inconclusive
O=C(c1ccc2c(c1)N(Cc1ccc(F)cc1Cl)C(=O)c1ccccc1S2)N1CCC2(CC1)OCCO2	DT40 TDP1 no CPT 23µM, TDP1 cell CPT 23µM (no result: uPA surface inh, IL1B secr inh, HT1080NT lethal, HT1080 IDH1KD tx)
COC(=O)C1=C(c2cc3ccccc3s2)C[C@@H]2CC[C@H]1N2C(=O)NC1CCCCC1	DT40 TDP1 no CPT inconclusive, uPA surface inh inconclusive, TDP1 cell CPT 18µM
CCCNC(=O)c1cnn2c(C)c(Cc3c(C)cc(C)cc3C)c(C)nc12	DT40 TDP1 no CPT 1.8µM, TDP1 cell CPT 3.7µM (no result: uPA surface inh, IL1B secr inh, HT1080NT lethal, HT1080 IDH1KD tx)
CCCC/C(C)=C/[C@@H](NP(=O)(c1ccccc1)c1ccccc1)c1ccccc1	DT40 TDP1 no CPT 16µM, uPA surface inh inconclusive, TDP1 cell CPT inconclusive, HT1080NT lethal inconclusive, HT1080 IDH1KD tx inconclusive
CN1CCN(c2ccc(/C=C3\C(=O)NC(=S)N(c4cccc(Br)c4)C3=O)o2)CC1	DT40 TDP1 no CPT 16µM, TDP1 cell CPT 16µM, HT1080NT lethal inconclusive, HT1080 IDH1KD tx inconclusive
COC(=O)C1=C(c2cc3ccccc3o2)C[C@@H]2CC[C@H]1N2C(=O)NCc1ccccc1	TDP1 cell CPT inconclusive (no result: DT40 TDP1 no CPT)
C/C=C1/CN2CC[C@]34C(=C(C=O)[C@H]1C[C@@H]23)Nc1ccccc14	DT40 TDP1 no CPT inconclusive (no result: uPA surface inh, IL1B secr inh, HT1080NT lethal, HT1080 IDH1KD tx)
C[C@@H](C(=O)OC1C[C@H]2CC[C@@H](C1)N2C)c1ccc(Br)cc1 (stereo not given in full)	DT40 TDP1 no CPT 27µM, TDP1 cell CPT 30µM (no result: uPA surface inh, IL1B secr inh, HT1080NT lethal, HT1080 IDH1KD tx)
O[N+]1=CC=CCC1=S.On1ccccc1=S.[Zn]	DT40 TDP1 no CPT 0.15µM, TDP1 cell CPT 0.033µM (no result: uPA surface inh, IL1B secr inh, HT1080NT lethal, HT1080 IDH1KD tx)
O=C(COc1ccc(Br)cc1)N1CCN(C2CCCC2)CC1	none
NC(C(=O)O)c1cc(=O)[nH]o1 (stereo not given)	none
